The list is not random: actives were taken first. Their share in the collection is about 2.5%.
Mcl1 Noxa PPI: disrupts binding of human Mcl-1 to Noxa peptide | Q07820 | TR-FRET Mcl-1/Noxa peptide binding, 2 h | inhibition, % at 21.7 µM | actives 1.5% (n = 220,000);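 active = compounds that cut the protein-peptide binding signal by more than 50% relative to plate controls in a single-dose test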;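 note: His-tagged Mcl-1 with rhodamine Noxa BH3 peptide and terbium anti-His antibody; 0% = Mcl-1 plus Noxa peptide wells and 100% = peptide-only wells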
Target sequence (Q07820 whole entry, looked up): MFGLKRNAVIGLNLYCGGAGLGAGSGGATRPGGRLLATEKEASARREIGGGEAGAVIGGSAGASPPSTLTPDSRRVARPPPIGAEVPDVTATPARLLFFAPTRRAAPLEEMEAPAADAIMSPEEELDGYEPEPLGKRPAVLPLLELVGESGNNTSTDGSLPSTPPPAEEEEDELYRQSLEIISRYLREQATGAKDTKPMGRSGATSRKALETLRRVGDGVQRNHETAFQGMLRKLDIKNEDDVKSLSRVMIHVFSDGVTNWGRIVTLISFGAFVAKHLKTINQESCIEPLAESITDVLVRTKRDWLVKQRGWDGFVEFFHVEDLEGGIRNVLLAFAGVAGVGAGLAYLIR
Mcl1-Bid inh: disrupts binding of human Mcl-1 to Bid peptide | inhibition, % at 21.7 µM | AID 1021 | TR-FRET Mcl-1/Bid-Dy647 peptide binding, 1536-well | Q07820 | actives 0.97% (n = 220,000);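 active = compounds that cut the binding signal by more than half at the single screening dose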;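 note: His-tagged Mcl-1 with europium anti-His antibody binding Bid BH3 peptide; 0% = Mcl-1 plus peptide wells and 100% = peptide-only wells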
MCL1-BIM inh: inhibitors of human MCL1 binding to BIM-BH3 peptide; AID 2057; Q07820; GST-MCL1 / FITC-Bim-BH3 fluorescence polarization; inhibition, % at 10.9 µM; actives 0.68% (n = 320,000);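 active = inhibition above the mean inhibition of all tested compounds plus 3 SD, set per campaign, cut at about 40% in these data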;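 note: 0% = DMSO wells and 100% = unlabeled Bim-BH3 peptide control; higher means more loss of mP so more displacement of Bim peptide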
Mcl-1 Bim block: human Bim-Mcl-1 interaction inhibition; Bead-based flow cytometry, Bim peptide-Mcl-1 binding; actives 0.1% (n = 190,000); inhibition, % at 10 µM; in the data active = inhibition above about 40%;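 note: 0% = no compound tracer wells and 100% = peptide blocker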
14-3-3 Bad PPI: disrupts binding of bovine 14-3-3 zeta to phospho-Bad peptide. AID 781. TR-FRET 14-3-3zeta/Dy647-pBad peptide displacement, 1 h. inhibition, % at 21.7 µM. actives 0.71% (n = 220,000);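 active = inhibition above about 70%, limit read from the data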;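 note: 0% = full 14-3-3 plus peptide FRET controls and 100% = background without 14-3-3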
Target sequence (P63103 whole entry, looked up): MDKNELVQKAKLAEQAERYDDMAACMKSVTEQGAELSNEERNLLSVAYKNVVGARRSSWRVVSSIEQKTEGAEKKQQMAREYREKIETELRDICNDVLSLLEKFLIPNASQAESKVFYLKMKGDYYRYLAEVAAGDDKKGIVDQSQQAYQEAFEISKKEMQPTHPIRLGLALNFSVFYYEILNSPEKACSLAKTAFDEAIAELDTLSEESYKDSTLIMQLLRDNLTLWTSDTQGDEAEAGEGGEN
An asterisk follows results filed as active; nt = no result shown; [ ] = remark or other dose.

SMILES	Mcl1 Noxa PPI	Mcl1-Bid inh	MCL1-BIM inh	Mcl-1 Bim block	14-3-3 Bad PPI
C=CCC(C)(NCc1ccccc1)c1ccco1 (stereo not given)	4	23	4	2	72*
Cc1ccccc1NS(=O)(=O)c1ccc(C)c(C(=O)N2CCOCC2)c1	nt	nt	4	nt	nt
Cn1c2ccccc2c2nnc(SCc3ccc4nonc4c3)nc21	5	13	5	-2	-2
COC(=O)c1ccc(NC(=O)Nc2ccc(F)cc2)cc1	19	-22	1	1	-9
CC(COc1ccccc1)N(CCCl)Cc1ccccc1 (stereo not given)	34	55*	2	-1	19
CCOC(=O)C1CCN(c2c(NCCCN(CC)Cc3ccccc3)c(=O)c2=O)CC1	71*	-19	-13	-3	1
N#CC1(NC(=O)COC(=O)c2ccccc2[N+](=O)[O-])CCCCC1	nt	nt	-1	nt	nt
O=C(Cn1ccc2ccccc2c1=O)NCCC(=O)N1CCN(c2ccccc2)CC1	nt	nt	5	nt	nt
COc1ccc(-c2cnc(N)nc2-c2ccc(OCc3ccccc3)cc2O)cc1	9	-5	2	nt	0
O=C(c1ccccc1)N1CC(COc2ccccc2)OC(c2ccco2)O1 (stereo not given)	6	-2	0	0	9
C=CCOc1c(OC)cc(/C=N/Nc2cccc(C(=O)O)c2)c(Br)c1Br	88*	78*	13	-4	4
N#C/C(=C(/O)CN1CCN(c2ccccc2F)CC1)c1nc(-c2ccccc2)cs1	11	-8	8	46*	-10
O=C(NCCCN1CCCCC1)C1CCC(=O)N1CCc1ccccc1 (stereo not given)	7	-6	2	0	8
CC12CCC(C(=O)NCCCn3ccnc3)(OC1=O)C2(C)C (stereo not given)	19	-14	-2	0	2
CCCCCCn1ccc(=N)cc1	-7	-7	6	1	4
O=[N+]([O-])c1ccc(N/N=C/c2ccc(O)c(O)c2O)c(S(=O)(=O)N2CCOCC2)c1	104*	-45	nt	12	2
COC(=O)c1ccccc1NC(=O)N1CSC[C@H]1C(=O)OC	25	-2	11	0	-5
COc1ccc(NC(=O)c2ccc(Cl)nc2)cc1S(=O)(=O)N1CCCCC1	18	-40	-1	0	91*
CC1CN(CC(=O)Nc2ccc(Br)cn2)CC(C)O1 (stereo not given)	nt	nt	11	nt	nt
Cc1cc(NC(=O)C(C)SCC(=O)Nc2ccc(Br)cc2Br)no1 (stereo not given)	nt	nt	4	nt	nt
Fc1cccc(NCc2ccoc2)c1	18	1	-1	-4	83*
O=C(Nc1ccc(F)cc1)c1nc[nH]c1C(=O)Nc1ccc([N+](=O)[O-])cc1	62*	62*	4	-1	52
COC(=O)c1c(NC(=O)c2ccc(C)cc2)csc1C	-31	-10	-5	nt	-17
O=C(Nc1cccc2nsnc12)c1ccc(-c2ccc(Br)cc2)o1	27	63*	-28	-1	-6
COc1ccc2nc(N3CCCCC3)c(C#N)cc2c1	-7	18	27	-2	6
SMILES	Mcl1 Noxa PPI	Mcl1-Bid inh	MCL1-BIM inh	Mcl-1 Bim block	14-3-3 Bad PPI
COc1ccc(C2/C=C\CN(CC3CC3)CC(=O)N2Cc2ccc(F)cc2)cc1 (stereo not given)	18	-65	4	nt	-6
CC(C)NCC(O)Cn1c2c(c3ccccc31)CCc1c-2cnn1-c1ccccc1 (stereo not given)	16	-30	-6	-3	1
Cc1cc(C)cc(N2CC(O)=C(c3nc4ccccc4c(=O)[nH]3)C2=N)c1	-39	-180	-35	-4	77*
COc1ccc(Cl)cc1-n1c(C)cc(C=O)c1C	6	-9	-10	44*	-2
CN(C)N1C(=O)/C(=C/c2ccco2)SC1=Nc1ccccc1	nt	nt	36	nt	nt
O=C(CN1CCOCC1)n1c2ccccc2c2ccccc21	-2	-16	2	-5	75*
C=CCOc1ccccc1CNCCCN1CCOCC1	10	18	-1	-2	60
O=C(Nc1cccc(S(=O)(=O)N2CCOCC2)c1)c1c2c(nc3ccccc13)CCC2	74*	-51	30	0	-23
COc1cccc(N=Nc2ccc(O)c3ncccc23)c1	nt	nt	8	nt	nt
CCOc1ccccc1NC(=O)CN(C)S(=O)(=O)c1cccc2nsnc12	8	88*	6	3	-7
O=C1C(Cl)=C(Nc2ccccc2O)C(=O)N1c1ccccc1	70*	-4	4	13	-15
COc1cccc(C2c3c(oc4ccccc4c3=O)C(=O)N2c2ccccn2)c1 (stereo not given)	2	-11	2	0	3
CC(=O)Nc1ccc(/C=N/NC(=S)NC(C)C)cc1	53*	6	13	-1	-2
CC(C(=O)OCC(=O)N(C)C1(C#N)CCCCC1)N1C(=O)c2ccccc2C1=O (stereo not given)	nt	nt	-5	nt	nt
CC1=NN(c2ccc(C)cc2)C(=O)/C1=C\c1ccc(Br)s1	-3	-28	-1	92*	5
CCN(C(=O)COC(=O)Cn1c(C)csc1=O)c1c(N)n(Cc2ccccc2)c(=O)[nH]c1=O	nt	nt	0	nt	nt
CCSc1nc(N)c(C#N)c(-c2ccco2)c1C#N	19	1	0	-2	-5
CN(C)/C=N/c1nc2nccc(-c3ccccc3)n2n1	10	10	1	-2	6
CCOC(=O)CSc1nc(N)c(C(=O)Nc2ccc(N(C)C)cc2)s1	90*	-50	7	-6	-3
O=C(N/N=C/c1c[nH]c2ccccc12)c1cc(-c2ccc(-c3ccccc3)cc2)n[nH]1	47	52*	-4	0	54
CC(Sc1ccc(Cl)cc1)C(=O)Nc1ccccc1-c1ccccc1 (stereo not given)	71*	3	3	-2	-19
Cc1ccc(C(=O)Oc2ccc(C(=O)COC(=O)C3CC(=O)N(Cc4ccco4)C3)cc2)cc1 (stereo not given)	-216	57*	11	0	19
NC(=O)C1CCCN(C(=O)Nc2cccc3ccccc23)C1 (stereo not given)	-20	-6	7	-2	2
CCN1C(=O)N/C(=C/c2ccc(C)o2)C1=O	25	-81	28	-5	-4
CCC(C)[C@H](NC(=O)Nc1ccccc1F)C(=O)O (stereo not given in full)	11	85*	8	nt	0
SMILES	Mcl1 Noxa PPI	Mcl1-Bid inh	MCL1-BIM inh	Mcl-1 Bim block	14-3-3 Bad PPI
CCOc1cc(/C=C2/SC(=S)NC2=O)ccc1OC(=O)c1ccco1	57*	-4	7	-6	2
O=C(CNC(=O)OCc1ccccc1)Oc1ccc2ccc(=O)oc2c1	nt	nt	5	nt	nt
CCC(c1nnnn1CCOC)N1CCN(Cc2ccccc2OC)CC1 (stereo not given)	24	38	0	-3	88*
O=S(=O)(NCC(c1cccnc1)N1CCOCC1)c1ccccc1 (stereo not given)	12	-21	1	-2	-2
CC1CCC(C(C)C)C(OCC(O)CN2CCOCC2)C1 (stereo not given)	13	5	-2	1	15
O=C(N/N=C/c1c[nH]c2ccccc12)C1COc2ccccc2O1 (stereo not given)	4	3	4	-4	82*[fluorescence artefact?]
